Screens as filed in PubChem BioAssay.
Most compounds without a hit are left out; they make up all but 6.6% or so of the library.
Mtb FBA inh = Mtb fructose-bisphosphate aldolase inhibition; P9WQA3; purified M. tuberculosis FBA, fluorescence read-out; inhibition, % at 1 µM; 360,000 compounds, 2.3% hits; AID 588726; in the data active = inhibition above about 27%;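 note: 0% = vehicle and 100% = reference inhibitor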
GDH-TPI inh = counter-screen for M. tuberculosis FBA inhibitors: GDH-TPI coupled enzymes. 360,000 compounds, 1.2% hits. GDH-TPI coupled enzyme counterscreen, NADH absorbance. inhibition, % at 4.8 µM; in the data active = inhibition above about 30%;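 note: 0% = DMSO wells and 100% = wells lacking the enzyme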
BoNT-F LC inh = blocks Botulinum neurotoxin F light chain protease; Multiplex microsphere protease cleavage assay, flow cytometry; inhibition, % at 10 µM; 360,000 compounds, 0.22% hits; in the data active = inhibition above about 35%, passing the limit was not always enough; inconclusive = no clear call, values can overlap the other calls; note: plate controls were buffer without enzyme for full effect and enzyme alone for no effect
BoNT-A LC inh2 = inhibitors of Botulinum neurotoxin A light chain protease; multiplex microsphere protease substrate cleavage, flow cytometry; inhibition, % at 10 µM; 360,000 compounds, 0.17% hits; AID 588499; note: plate controls were buffer without enzyme for full effect and enzyme alone for no effect
Anthrax LF prot = blocks Bacillus anthracis lethal factor protease | 360,000 compounds, 0.12% hits | P15917 | multiplex microsphere protease cleavage assay, LF | inhibition, % at 10 µM; note: plate controls were buffer without enzyme for full effect and enzyme alone for no effect
Bead autofluor = flagged as autofluorescent in microsphere protease counterscreen | 360,000 compounds, 3.1% hits | fluorescence intensity (no concentration beside the values) | compound autofluorescence counterscreen, microsphere flow cytometry; active compounds read high; in the data active = fluorescence intensity above about 16000; inconclusive = no clear call, values can overlap the other calls
* marks the source's active call; other numbers are inactive results. Cut-off read from the data, not from the text of the source, unless noted: active = inhibition above about 30%; inconclusive = no clear call, values can overlap the other calls; inactive = below that.

For CC(C)C[C@H](NC(=O)C1CC(=O)N(c2ccc3c(c2)OCO3)C1)C(=O)NC1CCCCC1 (stereo partly specified) the results were Mtb FBA inh 3, GDH-TPI inh 1, BoNT-F LC inh 1, BoNT-A LC inh2 -1, Anthrax LF prot 1 and Bead autofluor 5785.
`Cc1cn2c(-c3cccnc3)nnc2s1` gave Mtb FBA inh -1, GDH-TPI inh -3, BoNT-F LC inh 6, BoNT-A LC inh2 6, Anthrax LF prot -18 and Bead autofluor 19239*.
`Cc1ccc(C)c(N2CCN(C(=O)c3cc4ccccc4oc3=O)CC2)c1` gave Mtb FBA inh -2, GDH-TPI inh 11, BoNT-F LC inh 2, BoNT-A LC inh2 -1, Anthrax LF prot 0 and Bead autofluor 5804.
Screening CCc1nc2oc3ccccc3c(=O)c2c(=O)n1-c1ccccc1 returned Mtb FBA inh 0, GDH-TPI inh -6, BoNT-F LC inh 3, BoNT-A LC inh2 0, Anthrax LF prot 0 and Bead autofluor 16529*.
`O=C1OCCN1C(=O)[C@H]1[C@H](c2ccccc2)C(c2ccc(F)cc2)=NN1c1ccc(Br)cc1` gave Mtb FBA inh 35*, GDH-TPI inh 24, BoNT-F LC inh -3, BoNT-A LC inh2 0, Anthrax LF prot -2 and Bead autofluor 3208.
`CC1(c2nnc(-c3ccc(F)cc3)o2)CC(c2ccccc2)=NO1` (stereo unspecified) gave Mtb FBA inh 1, GDH-TPI inh 4, BoNT-F LC inh -5, BoNT-A LC inh2 -1, Anthrax LF prot -2 and Bead autofluor 3115.
`c1ccc(Oc2cnc3ccccc3n2)cc1` gave Mtb FBA inh 0, GDH-TPI inh 12, BoNT-F LC inh 1, BoNT-A LC inh2 1, Anthrax LF prot -1 and Bead autofluor 23310*.
Screening O=C(/C=C/c1ccc(-c2ccccc2[N+](=O)[O-])o1)c1ccc(Br)cc1 returned Mtb FBA inh -4, GDH-TPI inh 8, BoNT-F LC inh 7, BoNT-A LC inh2 inconclusive, Anthrax LF prot 22 and Bead autofluor 21485*.
Screening Cc1c(C(=O)N2CCN(c3ccccc3F)CC2)sc2nc(-c3ccccc3)cn12 returned Mtb FBA inh 2, GDH-TPI inh 5, BoNT-F LC inh 0, BoNT-A LC inh2 inconclusive, Anthrax LF prot -8 and Bead autofluor 21586*.
O=C(CC1SC(=O)NC1=O)Oc1ccc(/C=N/NC(=O)c2ccccc2O)cc1 (stereo unspecified) was read as Mtb FBA inh 3, GDH-TPI inh 42*, BoNT-F LC inh -1, BoNT-A LC inh2 -1, Anthrax LF prot -6 and Bead autofluor 3435.
For O=C(CSc1nnc(-c2ccco2)o1)NCCc1ccccc1 the results were Mtb FBA inh 0, GDH-TPI inh 0, BoNT-F LC inh -10, BoNT-A LC inh2 -6, Anthrax LF prot -1 and Bead autofluor 6935.
For O=C(O)c1cccc(Cn2c(Cl)c(/C=N/NC(=O)c3ccccc3O)sc2=O)c1 the results were Mtb FBA inh 5, GDH-TPI inh 54*, BoNT-F LC inh -1, BoNT-A LC inh2 -1, Anthrax LF prot -3 and Bead autofluor 3420.
For CN1CCOC(=O)/C1=N/Nc1cc(Cl)ccc1Cl the results were Mtb FBA inh 1, GDH-TPI inh 0, BoNT-F LC inh 1, BoNT-A LC inh2 -1, Anthrax LF prot 0 and Bead autofluor 3387.
O=C(O)CC1S/C(=N\N=C2CCCCCC2)N(c2ccccc2)C1=O (stereo unspecified) was read as Mtb FBA inh 1, GDH-TPI inh 18, BoNT-F LC inh 3, BoNT-A LC inh2 0, Anthrax LF prot -2 and Bead autofluor 3664.
For COC(=O)CSc1nnc(-c2ccc(S(=O)(=O)N3CCC(C)CC3)cc2)o1 the results were Mtb FBA inh 2 and GDH-TPI inh 3.
Screening COc1cc2nc(NC(=O)c3ccccc3)[nH]c(=O)c2cc1OC returned Mtb FBA inh -2, GDH-TPI inh 15, BoNT-F LC inh -10, BoNT-A LC inh2 -1, Anthrax LF prot 2 and Bead autofluor 4386.
`Cc1ccc(S(=O)(=O)N2CCN(C(=O)Cc3c(F)cccc3Cl)CC2)cc1` gave Mtb FBA inh -1, GDH-TPI inh 0, BoNT-F LC inh -4, BoNT-A LC inh2 2, Anthrax LF prot 2 and Bead autofluor 5856.
Cc1ccc(C2=NN(S(=O)(=O)c3ccccc3)C(c3ccco3)C2)cc1 (stereo unspecified) was read as Mtb FBA inh -2, GDH-TPI inh -4, BoNT-F LC inh 3, BoNT-A LC inh2 -2, Anthrax LF prot 4 and Bead autofluor 7991.
`CC(OC(=O)c1cc(=O)[nH]c2ccccc12)C(=O)NCc1ccccc1` (stereo unspecified) gave Mtb FBA inh 2, GDH-TPI inh 11, BoNT-F LC inh 12, BoNT-A LC inh2 4, Anthrax LF prot -2 and Bead autofluor 5843.
